Source: ChEMBL document CHEMBL1961873, “Compounds: GSK PKIS; Assays: Nanosyn kinase panel” (2012)

Key:
[1] = biological target: Mast/stem cell growth factor receptor Kit (Homo sapiens) (UniProt P10721); conditions: at 1 µM
[2] = test system: Mast/stem cell growth factor receptor Kit (Homo sapiens), P10721 [D816V]; conditions: at 0.1 µM
[3] = test system: Mast/stem cell growth factor receptor Kit (Homo sapiens), P10721 [D816V]; conditions: at 1 µM
[4] = test system: Mast/stem cell growth factor receptor Kit (Homo sapiens), P10721 [T670I]; conditions: at 0.1 µM
[5] = test system: Mast/stem cell growth factor receptor Kit (Homo sapiens), P10721 [T670I]; conditions: at 1 µM
[6] = test system: Mast/stem cell growth factor receptor Kit (Homo sapiens), P10721 [V560G]; conditions: at 0.1 µM
[7] = test system: Mast/stem cell growth factor receptor Kit (Homo sapiens), P10721 [V560G]; conditions: at 1 µM
[8] = biological target: Tyrosine-protein kinase Lck (Homo sapiens) (UniProt P06239); conditions: at 0.1 µM
[9] = biological target: Tyrosine-protein kinase Lck (Homo sapiens) (UniProt P06239); conditions: at 1 µM
[10] = biological target: Leukocyte tyrosine kinase receptor (Homo sapiens) (UniProt P29376); conditions: at 0.1 µM
[11] = biological target: Leukocyte tyrosine kinase receptor (Homo sapiens) (UniProt P29376); conditions: at 1 µM
[12] = biological target: Tyrosine-protein kinase Lyn (Homo sapiens) (UniProt P07948); conditions: at 0.1 µM
[13] = biological target: Tyrosine-protein kinase Lyn (Homo sapiens) (UniProt P07948); conditions: at 1 µM
[14] = biological target: Tyrosine-protein kinase Lyn (Homo sapiens) (UniProt P07948); conditions: at 0.1 µM; remark: listed apart in the source
[15] = biological target: Tyrosine-protein kinase Lyn (Homo sapiens) (UniProt P07948); conditions: at 1 µM; remark: listed apart in the source
[16] = biological target: T1, Tyrosine-protein kinase Mer (Homo sapiens) (UniProt Q12866); conditions: at 0.1 µM
T1 sequence (whole entry): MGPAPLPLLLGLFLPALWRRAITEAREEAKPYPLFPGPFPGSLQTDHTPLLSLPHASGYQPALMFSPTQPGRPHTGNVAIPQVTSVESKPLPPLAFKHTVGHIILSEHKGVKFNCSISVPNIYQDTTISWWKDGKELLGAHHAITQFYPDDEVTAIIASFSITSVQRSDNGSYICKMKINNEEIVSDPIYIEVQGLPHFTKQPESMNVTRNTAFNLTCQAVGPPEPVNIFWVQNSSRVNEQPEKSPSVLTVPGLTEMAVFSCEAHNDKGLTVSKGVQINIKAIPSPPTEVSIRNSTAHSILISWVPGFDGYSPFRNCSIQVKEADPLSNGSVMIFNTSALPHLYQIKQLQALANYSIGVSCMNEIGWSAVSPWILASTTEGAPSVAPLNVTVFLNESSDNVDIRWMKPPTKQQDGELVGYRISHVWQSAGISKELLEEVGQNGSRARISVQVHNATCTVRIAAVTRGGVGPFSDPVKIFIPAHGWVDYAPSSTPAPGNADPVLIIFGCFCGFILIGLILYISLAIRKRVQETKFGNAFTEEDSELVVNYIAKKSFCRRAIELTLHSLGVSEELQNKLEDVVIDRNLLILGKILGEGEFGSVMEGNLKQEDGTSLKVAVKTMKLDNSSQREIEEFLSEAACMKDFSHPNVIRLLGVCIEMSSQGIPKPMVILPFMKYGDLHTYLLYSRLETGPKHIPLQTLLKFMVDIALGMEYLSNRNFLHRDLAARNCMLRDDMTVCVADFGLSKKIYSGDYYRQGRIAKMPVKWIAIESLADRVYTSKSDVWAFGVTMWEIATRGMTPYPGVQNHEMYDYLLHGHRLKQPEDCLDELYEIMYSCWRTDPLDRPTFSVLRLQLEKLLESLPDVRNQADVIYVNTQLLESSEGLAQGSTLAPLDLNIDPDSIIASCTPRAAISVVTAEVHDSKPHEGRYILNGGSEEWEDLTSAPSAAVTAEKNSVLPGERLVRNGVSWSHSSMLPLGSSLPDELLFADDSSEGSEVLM

[17] = biological target: T1, Tyrosine-protein kinase Mer (Homo sapiens); conditions: at 1 µM
[18] = biological target: Hepatocyte growth factor receptor (Homo sapiens) (UniProt P08581); conditions: at 0.1 µM
[19] = biological target: Hepatocyte growth factor receptor (Homo sapiens) (UniProt P08581); conditions: at 1 µM
[20] = biological target: T2, Muscle, skeletal receptor tyrosine-protein kinase (Homo sapiens) (UniProt O15146); conditions: at 0.1 µM;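 note: values are mean inhibition of MuSK from the GSK PKIS kinase screening panel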
T2 sequence (whole entry): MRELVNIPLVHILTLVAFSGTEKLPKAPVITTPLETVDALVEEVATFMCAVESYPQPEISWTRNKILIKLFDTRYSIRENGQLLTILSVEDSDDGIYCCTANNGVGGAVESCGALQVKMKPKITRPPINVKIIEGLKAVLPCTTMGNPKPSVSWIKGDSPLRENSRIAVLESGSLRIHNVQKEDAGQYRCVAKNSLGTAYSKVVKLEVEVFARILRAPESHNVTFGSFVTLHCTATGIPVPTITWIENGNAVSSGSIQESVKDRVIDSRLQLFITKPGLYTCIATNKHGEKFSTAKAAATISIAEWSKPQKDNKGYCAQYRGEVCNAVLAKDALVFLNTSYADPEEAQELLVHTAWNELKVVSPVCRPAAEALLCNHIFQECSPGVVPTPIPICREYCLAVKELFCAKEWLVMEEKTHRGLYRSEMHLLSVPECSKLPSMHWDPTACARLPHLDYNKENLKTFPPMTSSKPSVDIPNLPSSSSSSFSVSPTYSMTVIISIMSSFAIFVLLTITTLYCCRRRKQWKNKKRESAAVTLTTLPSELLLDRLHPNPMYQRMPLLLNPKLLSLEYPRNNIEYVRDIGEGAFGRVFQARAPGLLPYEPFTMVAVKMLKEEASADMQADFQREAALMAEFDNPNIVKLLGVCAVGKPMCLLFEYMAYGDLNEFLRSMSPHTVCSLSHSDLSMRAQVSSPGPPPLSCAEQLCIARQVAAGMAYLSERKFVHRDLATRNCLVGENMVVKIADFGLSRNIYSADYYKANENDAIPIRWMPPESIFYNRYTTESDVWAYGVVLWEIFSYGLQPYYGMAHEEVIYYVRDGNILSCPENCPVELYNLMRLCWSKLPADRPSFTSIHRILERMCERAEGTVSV

Chain of Tyrosine-protein kinase Lyn (Homo sapiens) (P07948 2-512 limits assumed): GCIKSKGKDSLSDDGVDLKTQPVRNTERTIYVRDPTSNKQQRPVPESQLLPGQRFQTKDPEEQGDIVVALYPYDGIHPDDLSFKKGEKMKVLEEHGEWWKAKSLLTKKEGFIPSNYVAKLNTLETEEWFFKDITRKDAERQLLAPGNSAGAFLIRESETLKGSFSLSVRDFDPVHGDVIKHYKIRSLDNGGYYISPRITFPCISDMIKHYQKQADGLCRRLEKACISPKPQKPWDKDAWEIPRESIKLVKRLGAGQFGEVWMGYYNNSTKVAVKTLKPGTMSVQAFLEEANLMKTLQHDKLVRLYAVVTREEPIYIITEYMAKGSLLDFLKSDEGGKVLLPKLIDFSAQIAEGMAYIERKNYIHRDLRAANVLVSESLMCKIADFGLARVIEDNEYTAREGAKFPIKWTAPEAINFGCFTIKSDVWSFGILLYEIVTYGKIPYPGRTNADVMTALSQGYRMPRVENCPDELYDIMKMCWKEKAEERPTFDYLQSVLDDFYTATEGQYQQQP
Chain of Mast/stem cell growth factor receptor Kit (Homo sapiens), P10721 [D816V] (P10721 whole entry D816V): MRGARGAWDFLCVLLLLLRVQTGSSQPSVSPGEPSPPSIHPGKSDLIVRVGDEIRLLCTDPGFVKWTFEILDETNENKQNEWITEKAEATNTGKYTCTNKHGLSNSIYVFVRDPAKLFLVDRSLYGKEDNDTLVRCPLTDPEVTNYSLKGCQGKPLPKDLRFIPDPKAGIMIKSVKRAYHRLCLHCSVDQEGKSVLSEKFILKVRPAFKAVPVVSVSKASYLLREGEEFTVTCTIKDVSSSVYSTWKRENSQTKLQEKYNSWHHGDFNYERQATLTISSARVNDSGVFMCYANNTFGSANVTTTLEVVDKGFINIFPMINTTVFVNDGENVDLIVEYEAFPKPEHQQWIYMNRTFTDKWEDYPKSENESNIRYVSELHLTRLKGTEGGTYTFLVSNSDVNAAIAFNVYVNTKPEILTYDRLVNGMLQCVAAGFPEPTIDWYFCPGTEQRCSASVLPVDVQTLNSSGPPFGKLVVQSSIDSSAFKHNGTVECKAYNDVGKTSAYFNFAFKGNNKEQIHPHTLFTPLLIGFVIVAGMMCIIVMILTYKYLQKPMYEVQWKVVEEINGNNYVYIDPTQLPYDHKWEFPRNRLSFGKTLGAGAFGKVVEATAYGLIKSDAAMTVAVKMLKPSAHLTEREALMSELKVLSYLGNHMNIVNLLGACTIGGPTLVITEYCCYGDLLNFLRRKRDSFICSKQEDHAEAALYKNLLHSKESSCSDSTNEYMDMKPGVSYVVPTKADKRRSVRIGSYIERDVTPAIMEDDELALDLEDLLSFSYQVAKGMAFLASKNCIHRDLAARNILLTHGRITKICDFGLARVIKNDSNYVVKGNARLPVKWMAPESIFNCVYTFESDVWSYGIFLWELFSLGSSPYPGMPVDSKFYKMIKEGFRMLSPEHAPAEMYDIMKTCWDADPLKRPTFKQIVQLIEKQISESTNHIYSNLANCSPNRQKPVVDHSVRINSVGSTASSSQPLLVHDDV
Chain of Tyrosine-protein kinase Lck (Homo sapiens) (P06239 2-509 limits assumed): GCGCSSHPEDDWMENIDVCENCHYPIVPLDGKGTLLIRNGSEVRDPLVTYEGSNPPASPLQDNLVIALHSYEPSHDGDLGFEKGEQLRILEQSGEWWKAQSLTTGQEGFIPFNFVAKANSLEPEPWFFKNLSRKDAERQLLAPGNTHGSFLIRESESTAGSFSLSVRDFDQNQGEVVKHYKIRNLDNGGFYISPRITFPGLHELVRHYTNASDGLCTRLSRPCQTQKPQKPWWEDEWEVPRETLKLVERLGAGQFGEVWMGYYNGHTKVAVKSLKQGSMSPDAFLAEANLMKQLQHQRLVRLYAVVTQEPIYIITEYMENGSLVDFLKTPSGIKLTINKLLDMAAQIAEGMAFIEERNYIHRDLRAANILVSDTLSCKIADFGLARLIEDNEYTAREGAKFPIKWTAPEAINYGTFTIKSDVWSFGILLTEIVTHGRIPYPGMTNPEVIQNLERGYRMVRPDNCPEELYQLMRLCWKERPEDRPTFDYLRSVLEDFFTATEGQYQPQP
Chain of Mast/stem cell growth factor receptor Kit (Homo sapiens) (P10721 whole entry): as the sequence (P10721 whole entry D816V) above, with V816D counted along it
Chain of Mast/stem cell growth factor receptor Kit (Homo sapiens), P10721 [T670I] (P10721 whole entry T670I): as the sequence (P10721 whole entry D816V) above, with T670I, V816D counted along it
Chain of Mast/stem cell growth factor receptor Kit (Homo sapiens), P10721 [V560G] (P10721 whole entry V560G): as the sequence (P10721 whole entry D816V) above, with V560G, V816D counted along it
Chain of Hepatocyte growth factor receptor (Homo sapiens) (P08581 whole entry): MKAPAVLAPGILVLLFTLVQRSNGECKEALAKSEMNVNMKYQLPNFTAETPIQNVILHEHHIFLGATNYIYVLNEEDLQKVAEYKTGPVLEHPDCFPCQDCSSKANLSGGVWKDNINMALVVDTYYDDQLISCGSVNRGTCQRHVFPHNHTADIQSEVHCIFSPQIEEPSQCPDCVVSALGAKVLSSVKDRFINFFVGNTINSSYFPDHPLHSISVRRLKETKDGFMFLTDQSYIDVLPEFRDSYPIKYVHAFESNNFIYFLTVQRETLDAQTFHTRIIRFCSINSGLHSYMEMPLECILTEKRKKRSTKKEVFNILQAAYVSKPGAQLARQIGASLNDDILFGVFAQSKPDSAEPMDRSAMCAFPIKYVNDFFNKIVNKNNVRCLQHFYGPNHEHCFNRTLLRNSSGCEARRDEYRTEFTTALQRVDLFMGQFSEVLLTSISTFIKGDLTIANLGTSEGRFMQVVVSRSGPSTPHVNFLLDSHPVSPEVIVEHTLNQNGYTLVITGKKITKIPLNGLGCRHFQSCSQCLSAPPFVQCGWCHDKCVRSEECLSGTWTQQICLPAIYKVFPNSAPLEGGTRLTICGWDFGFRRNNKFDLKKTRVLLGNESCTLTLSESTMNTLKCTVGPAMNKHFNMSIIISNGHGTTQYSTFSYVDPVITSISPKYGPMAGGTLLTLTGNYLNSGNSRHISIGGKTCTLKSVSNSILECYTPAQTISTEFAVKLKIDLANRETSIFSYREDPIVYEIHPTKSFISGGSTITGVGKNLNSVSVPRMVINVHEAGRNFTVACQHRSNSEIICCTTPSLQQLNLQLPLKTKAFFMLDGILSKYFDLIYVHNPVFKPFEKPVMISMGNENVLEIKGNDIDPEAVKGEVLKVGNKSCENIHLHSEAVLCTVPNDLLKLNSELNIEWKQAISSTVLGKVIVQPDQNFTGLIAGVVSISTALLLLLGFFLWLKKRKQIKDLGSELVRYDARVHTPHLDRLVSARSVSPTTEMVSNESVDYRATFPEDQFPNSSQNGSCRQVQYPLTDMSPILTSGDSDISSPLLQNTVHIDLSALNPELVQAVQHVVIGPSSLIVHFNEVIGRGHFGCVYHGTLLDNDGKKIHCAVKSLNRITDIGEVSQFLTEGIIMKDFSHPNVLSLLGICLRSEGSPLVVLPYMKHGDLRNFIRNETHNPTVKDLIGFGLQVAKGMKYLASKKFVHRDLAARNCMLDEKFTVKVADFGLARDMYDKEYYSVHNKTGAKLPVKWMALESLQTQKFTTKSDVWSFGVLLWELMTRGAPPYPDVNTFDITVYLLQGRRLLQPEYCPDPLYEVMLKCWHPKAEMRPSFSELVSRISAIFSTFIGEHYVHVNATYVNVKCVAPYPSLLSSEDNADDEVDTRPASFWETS
Chain of Leukocyte tyrosine kinase receptor (Homo sapiens) (P29376 whole entry): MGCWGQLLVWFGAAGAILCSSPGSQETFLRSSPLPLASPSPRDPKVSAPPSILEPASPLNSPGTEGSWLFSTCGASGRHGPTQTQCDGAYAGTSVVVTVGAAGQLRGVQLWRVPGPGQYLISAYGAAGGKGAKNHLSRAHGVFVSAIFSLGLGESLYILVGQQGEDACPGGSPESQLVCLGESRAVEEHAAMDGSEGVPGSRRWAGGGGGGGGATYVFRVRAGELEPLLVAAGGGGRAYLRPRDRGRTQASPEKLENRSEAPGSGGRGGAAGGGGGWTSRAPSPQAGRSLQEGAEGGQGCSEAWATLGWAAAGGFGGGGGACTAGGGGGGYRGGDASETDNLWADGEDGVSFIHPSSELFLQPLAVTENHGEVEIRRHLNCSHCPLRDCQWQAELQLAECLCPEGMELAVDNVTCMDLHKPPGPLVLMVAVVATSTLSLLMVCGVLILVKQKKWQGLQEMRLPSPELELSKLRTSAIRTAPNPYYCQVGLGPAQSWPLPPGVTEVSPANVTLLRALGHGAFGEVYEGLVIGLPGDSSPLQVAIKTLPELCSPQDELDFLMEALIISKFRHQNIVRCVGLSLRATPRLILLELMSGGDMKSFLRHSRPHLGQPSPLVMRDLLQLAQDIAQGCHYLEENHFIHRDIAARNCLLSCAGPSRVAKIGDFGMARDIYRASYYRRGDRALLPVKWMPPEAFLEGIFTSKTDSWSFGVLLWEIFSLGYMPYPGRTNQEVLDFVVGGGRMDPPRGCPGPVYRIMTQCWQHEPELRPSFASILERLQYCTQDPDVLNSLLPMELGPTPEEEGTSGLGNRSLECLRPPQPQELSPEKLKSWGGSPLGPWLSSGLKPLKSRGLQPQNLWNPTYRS

For NC(=O)c1cc(-c2ccncc2)cc(-c2ccccc2)c1N, the inhibition [1] was 75.5%, the inhibition [2] was 6.4% and the inhibition [3] was 6.94%. For the same compound, the inhibition [4] was 3.99%, the inhibition [5] was 4.83% and the inhibition [6] was 2.91%. It also gave an inhibition [7] of 25.1%, an inhibition [8] of 7.95% and an inhibition [9] of 41.6%. It also gave an inhibition [10] of 5.44%, an inhibition [11] of 6.16% and an inhibition [12] of 11.7%. The inhibition [13] was 48.8%, the inhibition [14] was 10% and the inhibition [15] was 43%. The inhibition [16] was 1.28%, the inhibition [17] was 3.16% and the inhibition [18] was 0.99%. The inhibition [19] was 3.43% and the inhibition [20] was 2.46%.
Compound CS(=O)(=O)CCNCc1cc(-c2cc3c(Nc4ccc(OCc5cccc(F)c5)c(Cl)c4)ncnc3s2)cs1 has an inhibition [1] of 8.47%, an inhibition [2] of 2.03% and an inhibition [3] of 6.26%. It also gave an inhibition [4] of 2.2%, an inhibition [5] of 5.07% and an inhibition [6] of -1.18%. The inhibition [7] was 0.47%, the inhibition [8] was 2.76% and the inhibition [9] was 4.18%. For the same compound, the inhibition [10] was 6.05%, the inhibition [11] was 6.25% and the inhibition [12] was 5.45%. The inhibition [13] was 6.19%, the inhibition [14] was 2.93% and the inhibition [15] was 6.07%. It also gave an inhibition [16] of 4.4%, an inhibition [17] of 8.06% and an inhibition [18] of 7.8%. The inhibition [19] was 6.72% and the inhibition [20] was 2.43%.
For CN(C)c1ccc2c(c1)/C(=C/Nc1ccc(S(N)(=O)=O)cc1)C(=O)N2, the inhibition [1] was 28.4%, the inhibition [2] was 1.55% and the inhibition [3] was 3.22%. It also gave an inhibition [4] of 3.39%, an inhibition [5] of 10% and an inhibition [6] of -1.48%. It also gave an inhibition [7] of -1.72%, an inhibition [8] of 2.35% and an inhibition [9] of 12.7%. The inhibition [10] was 0.81%, the inhibition [11] was 2.8% and the inhibition [12] was 3.6%. For the same compound, the inhibition [13] was 22.4%, the inhibition [14] was 2.71% and the inhibition [15] was 17.4%. It also gave an inhibition [16] of 1.88%, an inhibition [17] of 10.8% and an inhibition [18] of -0.65%. The inhibition [19] was 4.48% and the inhibition [20] was 8.66%.
COc1cc2ncn(-c3cc(OCCc4ccccc4)c(C(N)=O)s3)c2cc1OC was tested, and the inhibition [1] was 5.42%, the inhibition [2] was 5.33% and the inhibition [3] was -0.63%. It also gave an inhibition [4] of 0.21%, an inhibition [5] of -1.17% and an inhibition [6] of -2.95%. For the same compound, the inhibition [7] was -0.35%, the inhibition [8] was 2.24% and the inhibition [9] was 5.88%. The inhibition [10] was 1.89%, the inhibition [11] was 1.98% and the inhibition [12] was 1.83%. For the same compound, the inhibition [13] was 9.45%, the inhibition [14] was 0.79% and the inhibition [15] was 7.19%. It also gave an inhibition [16] of 2.54%, an inhibition [17] of 6.75% and an inhibition [18] of 1.96%. It also gave an inhibition [19] of 5.5% and an inhibition [20] of 2.9%.
With CCN(CC)Cc1ccc(Nc2nccc(-c3cnn4ncccc34)n2)cc1 the inhibition [1] was 93.1%, the inhibition [2] was 1.8% and the inhibition [3] was 4.13%. The inhibition [4] was 19.4%, the inhibition [5] was 80.9% and the inhibition [6] was 8.63%. For the same compound, the inhibition [7] was 61.5%, the inhibition [8] was 1.35% and the inhibition [9] was 15.3%. For the same compound, the inhibition [10] was 4.48%, the inhibition [11] was 9.98% and the inhibition [12] was 3.53%. It also gave an inhibition [13] of 11.8%, an inhibition [14] of 2.02% and an inhibition [15] of 9.31%. The inhibition [16] was 2.93%, the inhibition [17] was 9.85% and the inhibition [18] was 7.6%. It also gave an inhibition [19] of 10.4% and an inhibition [20] of 6.42%.
Work on c1ccc(-c2n[nH]cc2-c2ccnc(-c3ccc(OCCN4CCOCC4)cc3)c2)nc1 yielded an inhibition [1] of 2.31%, an inhibition [2] of -0.77% and an inhibition [3] of 8.41%. For the same compound, the inhibition [4] was -3%, the inhibition [5] was -2.32% and the inhibition [6] was 7.8%. For the same compound, the inhibition [7] was 10.4%, the inhibition [8] was 1.7% and the inhibition [9] was 9.5%. For the same compound, the inhibition [10] was -0.05%, the inhibition [11] was -0.95% and the inhibition [12] was 1.31%. For the same compound, the inhibition [13] was 10.2%, the inhibition [14] was 1.54% and the inhibition [15] was 7.34%. The inhibition [16] was 5.12%, the inhibition [17] was 5.39% and the inhibition [18] was 7.49%. The inhibition [19] was 5.59% and the inhibition [20] was 6.97%.
With Fc1ccc(-c2c(-c3ccncc3)nc3n2CCS3)cc1 the inhibition [1] was 9.55%, the inhibition [2] was 0.48% and the inhibition [3] was 4.72%. The inhibition [4] was 2.05%, the inhibition [5] was 3.53% and the inhibition [6] was -2.29%. The inhibition [7] was -3.6%, the inhibition [8] was -3.58% and the inhibition [9] was -1.31%. The inhibition [10] was 3.49%, the inhibition [11] was 1.53% and the inhibition [12] was 2.47%. It also gave an inhibition [13] of 6.12%, an inhibition [14] of 1.33% and an inhibition [15] of 3.93%. For the same compound, the inhibition [16] was 1.44%, the inhibition [17] was 1.51% and the inhibition [18] was 3.45%. For the same compound, the inhibition [19] was 0.39% and the inhibition [20] was 4.78%.
